SMILES strings stand for the structures. Unmarked numbers belong to inactive results. Entries that show only a call come without a potency. Calls of active or inactive are those of the source. Calls follow the shape of the dose curve; as a rule, active = well fitted inhibition curve with a large enough effect; inconclusive = small, poorly fitted or top-dose-only effect; inactive = flat fitted curve, though single readings scatter.

For this experiment, the system named is Nanoluciferase (engineered Oplophorus gracilirostris luciferase). The experiment can be described thus: Primary Nanoluciferase (NLuc) qHTS assay for identification of artifact compounds. (AID 1845222).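 Also: NLuc secreted into diluted conditioned medium of S16 cells; series mostly up to about 54 µM.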 An outline of the steps: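 NLuc from S16 cell medium (1:55) plus test compounds, 15 min, room temperature. Luminescence after Nano-Glo (1:100) addition, 5 min.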

`CCC(C)/C=C(C)/C=C/C1=CC2=C(Cl)C(=O)C(C)(OC(C)=O)C(=O)C2=CN1CCCCC(N)C(=O)O` (centres undefined): the Potency entry was “inactive”.

Turning to `CCOc1ncc(S(=O)(=O)N2CCN(CC)CC2)cc1-c1nc2c(CC)n(CCOC)nc2c(=O)[nH]1`, the Potency result is “inactive”.

Take `COc1cc(/C=C/C(=O)O[C@@H]2C[C@](O)(C(=O)O)C[C@@H](O)[C@H]2O)ccc1O`: the Potency entry was “inactive”.

As to `COc1cc(C2OCC3(O)C(c4ccc(O[C@@H]5O[C@H](CO)[C@@H](O)[C@H](O)[C@H]5O)c(OC)c4)OCC23O)ccc1O` (some centres undefined), the Potency result is “inactive”.

On to `C[C@@H]1O[C@@H](O[C@@H]2\C=C/C=C\C=C/C=C\C[C@H](C)OC(=O)/C=C\[C@H]3O[C@@H]3C[C@H](O)C[C@]3(O)C[C@@H](O)[C@@H](C(=O)O)[C@H](C2)O3)[C@H](O)[C@H](N)[C@@H]1O`, for which the Potency entry was “inactive”.

In the case of `CCOC(=O)C(CCc1ccccc1)NC(C)C(=O)N1Cc2ccccc2CC1C(=O)O` (centres undefined), the Potency result was “inactive”.

For the compound `CC(=O)O[C@H]1C[C@@H](O)C(C)(C)C2C[C@@H](OC(C)=O)[C@]3(C)C(CC[C@@]4(C)[C@H](c5ccoc5)OC(=O)[C@H]5O[C@]543)[C@]21C` (some centres undefined), the Potency entry was “inactive”.

`CC1=C[C@@H]2[C@H]3[C@@H]4O[C@@](C)(CC[C@H]4O)[C@H]3CC(=O)[C@]23C(=O)N[C@@H](CC(C)C)[C@@H]3[C@@H]1C`: the Potency result was “inactive”.

As to `CC1OC(OC2C(OC3C(O[C@H]4CC[C@@]5(C)C(CC[C@]6(C)C5C(=O)CC5=C7CC(C)(C)CC(O)[C@]7(C)CC[C@]56C)C4(C)C)OC(C(=O)O)C(O)C3O)OCC(O)C2O)C(O)C(O)C1O` (some centres undefined), the activity, negative = inhibition was -10.9% [at 11.6 µM].

(Values after PubChem BioAssay (NCATS).)
